# M1 ag = activates human CHRM1 receptor; P11229; CHO-K1 hM1, Fluo-8 calcium fluorescence, agonist mode; 0% DMSO, 100% acetylcholine EC100; activation, % at 3 µM; actives 0.33% (n = 360,000); AID 588814;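 active = activation above the run's mean compound activation plus 3 SD, cut at about 16% in these data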;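 note: peak over basal fluorescence ratio within a 140 s kinetic read after compound addition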
# Target sequence (P11229 whole entry, looked up): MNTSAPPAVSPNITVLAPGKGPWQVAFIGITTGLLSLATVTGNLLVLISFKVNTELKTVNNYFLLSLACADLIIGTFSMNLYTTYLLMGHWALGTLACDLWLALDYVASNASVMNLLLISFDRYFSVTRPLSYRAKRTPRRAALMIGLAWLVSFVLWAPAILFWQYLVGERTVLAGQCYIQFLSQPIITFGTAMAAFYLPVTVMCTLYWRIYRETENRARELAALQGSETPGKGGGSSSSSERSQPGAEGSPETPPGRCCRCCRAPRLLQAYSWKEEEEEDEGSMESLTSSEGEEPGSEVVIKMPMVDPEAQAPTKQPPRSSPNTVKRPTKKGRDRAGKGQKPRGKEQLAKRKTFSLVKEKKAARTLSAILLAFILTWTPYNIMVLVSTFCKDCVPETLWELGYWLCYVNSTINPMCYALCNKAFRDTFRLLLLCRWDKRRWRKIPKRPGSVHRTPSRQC
# CHO-K1 Ca antag = M1 antagonist counterscreen hit in parental CHO-K1 cells. ATP-induced calcium, Fluo-8 fluorescence. inhibition, % at 3 µM. actives 0.6% (n = 360,000);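 active = inhibition above a per-plate cutoff, the plate's mean sample inhibition plus 3 SD, cut at about 24% in these data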
# M1 ag parental = M1 agonist counterscreen hit in parental CHO-K1 cells. Fluo-8 calcium fluorescence; scaled to maximal ATP response, vehicle zero. activation, % at 3 µM. actives 0.48% (n = 360,000). AID 602248; in the data active = activation above about 15%;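 note: untransfected CHO-K1 host cells lacking M1 receptor as counterscreen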
# M1 PAM parental = M1 PAM counterscreen hit in parental CHO-K1 cells. ATP EC20, Fluo-8 calcium fluorescence; 0% at ATP EC20, 100% at ATP max. activation, % at 3 µM. actives 0.02% (n = 360,000). AID 602247;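 active = activation above the run cutoff, the mean activation of all test compounds plus 3 SD, cut at about 40% in these data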;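 note: peak over basal fluorescence ratio in a 140 s read after ATP addition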
# M1 antag = antagonists of human M1 muscarinic receptor; AID 588852; inhibition, % at 3 µM; CHO-K1 hM1, Fluo-8 calcium fluorescence, ACh EC80 antagonist; actives 1.3% (n = 360,000);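 active = percent inhibition above its own plate's cutoff, namely the mean of that plate's compound wells plus 3 SD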;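 note: peak over basal fluorescence ratio during 140 s after agonist addition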
# CHRM1 PAM = positive allosteric modulators of human M1 muscarinic receptor. CHO-K1 hM1, Fluo-8 calcium fluorescence, ACh EC20; 0% = ACh EC20, 100% = maximal ACh. actives 0.088% (n = 360,000). activation, % at 3 µM. AID 588819; in the data active = activation above about 19%, passing the limit was not always enough
# A number is an active result; . = inactive; / = not tested or not shown. Only some compounds are listed: those with a hit (about 2.3% of all), similar ones and a draw of the others.
SMILES,M1 ag,CHO-K1 Ca antag,M1 ag parental,M1 PAM parental,M1 antag,CHRM1 PAM
O=[N+]([O-])c1cc(S(=O)(=O)NCCCN2CCOCC2)ccc1Cl,.,.,.,.,.,.
CN(C)CCCn1c(SCC(=O)N2c3ccccc3Sc3ccccc32)nc2ccccc2c1=O,.,.,.,.,39,.
c1ccc(Sc2ccccc2CN2CCCC2)cc1,.,.,.,.,79,.
CN(C)C(CNC(=O)c1ccc(Cl)c(S(=O)(=O)N2CCCCCC2)c1)c1ccccc1 (stereo not drawn),.,.,.,.,52,.
Cc1ccc(CCNC(=O)C2CCCN(c3ncnc4c3nc3n4CCCCC3)C2)cc1 (stereo not drawn),.,.,.,.,.,.
CCN(C(=O)COC(=O)c1ccc(C=O)cc1)c1c(N)n(Cc2ccccc2)c(=O)[nH]c1=O,.,.,.,.,.,.
CC#CC(=O)N1CCC(n2nccc2NC(=O)CCc2ccccc2)CC1,.,.,.,.,.,.
CN(C)CCNC(=O)C(c1ccccc1)c1ccccc1,.,.,.,.,.,.
CC(C)(C)OC(=O)N1CCCC(C(=O)Nc2ccc(C(=O)NCc3ccccc3)cc2)C1 (stereo not drawn),.,.,.,.,.,.
Clc1cccc(CN2CCC3CC2c2cc(N4CCCCC4)ccc23)c1 (stereo not drawn),.,.,.,.,.,.
Cc1sc(NC(=O)C2CSC3(C)CCC(=O)N23)nc1-c1ccc(F)cc1 (stereo not drawn),.,.,.,.,.,.
O=C1CC(N2CCN(C/C=C/c3ccccc3)CC2)C(=O)N1Cc1cccs1 (stereo not drawn),.,.,.,.,87,.
COc1ccc(NC(=S)NC2CCCCC2)cn1,.,.,.,.,.,.
Cc1onc(-c2ccccc2)c1C(O)c1ccc(F)cc1 (stereo not drawn),.,33,.,.,42,.
O=C(NCc1ccc(F)cc1)Nc1cccc(Cl)c1,.,31,.,.,.,.
OCCC1CN(Cc2c(F)cccc2Cl)CCN1C1CCCC1 (stereo not drawn),.,.,.,.,57,.
Cc1cc(C)c(C#N)c(SCc2nnc(-c3ccccc3)o2)n1,.,25,.,.,24,.
Cc1ccc(C)c(OCCC(=O)OCC(=O)NC(=O)NC2CCCC2)c1,.,.,.,.,.,.
CCCn1nc(C(=O)Nc2cccc(S(=O)(=O)N3CCOCC3)c2)c2ccccc2c1=O,.,.,.,.,.,.
CCN(CC)S(=O)(=O)c1ccc(NC(=O)c2ccc(N(C)S(C)(=O)=O)cc2)cc1,.,.,.,.,.,.
CCCCN1C(=O)C(CC(=O)NCc2ccco2)CC(C(=O)N2CCOCC2)=C1C (stereo not drawn),.,.,.,.,.,.
COc1ccc(C(=O)Nc2ccccc2N2CCN(C(=O)c3ccccc3)CC2)cc1Br,.,.,.,.,35,.
CC(C)=CCN1CCN(C/C(Cl)=C/c2ccccc2)CC1CCO (stereo not drawn),.,.,.,.,.,.
O=C(COC(=O)c1ccccc1)c1ccc(S(=O)(=O)N2CCCCC2)cc1,.,.,.,.,.,.
Cc1c(P(=S)(c2ccccc2)c2ccccc2)[n+]2ccccc2n1C/C=C/c1ccccc1,.,.,.,.,56.5,.
SMILES,M1 ag,CHO-K1 Ca antag,M1 ag parental,M1 PAM parental,M1 antag,CHRM1 PAM
CC(=O)c1ccc(NC(=S)NC(C)CCc2ccccc2)cc1 (stereo not drawn),.,.,15,.,.,.
COc1ccccc1NC(=S)N(CCCN1CCOCC1)Cc1cccs1,.,.,.,.,.,.
COc1ccc([C@@H]2C[C@H]3[C@@H](CN2S(=O)(=O)c2ccccc2)C(=O)C[C@@H](c2cccc(Cl)c2)N3S(=O)(=O)c2ccc(C)cc2)cc1,.,23.9,.,.,.,.
CN(C)c1ccc(/C=C(\C#N)C(=O)c2ccccc2)cc1,125,38,46,.,76,.
Cc1cccc(OCC(=O)Nc2ccc(N3CCN(C(=O)c4ccco4)CC3)cc2)c1,.,29,16,.,.,.
CC(=O)N1CCN(CC(=O)Nc2cccc(S(=O)(=O)N3CCCCC3)c2)CC1,.,.,.,.,.,.
CCC(=O)Nc1nc(-c2ccc3c(c2)CC(C)N3S(C)(=O)=O)cs1 (stereo not drawn),.,.,.,.,.,.
N#Cc1ccc(C23CC4(C2)[C@H](CN(P(=O)(c2ccccc2)c2ccccc2)[C@@H]4c2ccccc2)C3c2ccc(Cl)nc2)cc1 (stereo partly drawn),.,.,.,.,.,.
CC(C)(C)OC(=O)CNC(=O)c1[nH]cnc1C(=O)NCC(=O)OCc1ccccc1,.,.,.,.,35,.
O=C(Nc1cccc(-c2nnc(-c3ccco3)o2)c1)c1ccccc1,.,.,.,.,.,.
CCC(=O)N/N=C/c1ccc(-c2ccc([N+](=O)[O-])cc2)o1,.,.,.,.,.,.
O=C(Cn1ccc(=O)[nH]c1=O)Nc1nccs1,.,.,.,.,.,.
Cc1c(CCOC(=O)CC23CC4CC(CC(C4)C2)C3)sc[n+]1Cc1ccccc1,.,.,.,.,98.9,.
N#Cc1cc(NC(=O)c2ccc(Cl)cc2)ccc1Sc1ccccc1,.,.,.,.,32.4,.
CCC(c1nnnn1C(C)(C)C)N1CCN(C/C=C/c2ccccc2)CC1 (stereo not drawn),.,.,.,.,.,.
COC(=O)c1ccc(/C=C/c2c(-c3ccsc3)sc3ccccc23)cc1,.,.,.,.,40,.
O=S1(=O)N[C@H](Cc2ccccc2)COc2cccc(N3CCSCC3)c21,/,.,.,.,/,/
C[C@@H](NC(=O)c1nc[nH]c1C(=O)OCc1ccccc1)c1ccccc1,.,.,.,.,.,.
COc1ccc(NC(=O)C(Sc2ccccc2)c2ccccc2)c(OC)c1 (stereo not drawn),.,.,.,43.5,.,.
O=C(Nc1cccc(S(=O)(=O)N2CCOCC2)c1)c1cc(S(=O)(=O)N2CCOCC2)c(Cl)cc1Cl,.,.,.,.,36,.
O=C(O)/C=C/c1ccc(S(=O)(=O)N2CCN(CCN3C(=O)C4C5C=CC(C5)C4C3=O)CC2)cc1 (stereo not drawn),.,.,.,.,.,.
COc1cccc(CNc2cnc3ccccc3c2)c1O,.,.,16,.,.,.
CSc1ccccc1NC(=S)NCc1ccc(Cl)cc1,.,.,.,.,25.9,.
CCOc1cc(/C=C\[N+](=O)[O-])ccc1OCC(=O)Nc1ccccc1C,.,.,.,.,.,25.6
Cc1ccc(S(=O)(=O)N/N=C/c2ccc(OC3CSC3)cc2)cc1,29,.,17,.,37,.
CCN1C/C(=C/c2ccc(N3CCOCC3)cc2)C(=O)/C(=C/c2ccc(N3CCOCC3)cc2)C1,23.5,27.5,34.2,.,.,.
CCCc1cc(=O)oc2cc(OCC(=O)N3CCN(C(=O)C4COc5ccccc5O4)CC3)ccc12 (stereo not drawn),.,.,.,.,.,.

# High-throughput results as filed in PubChem.
